Results as given in PubChem BioAssay.
Active and inactive are the calls of the source.

How the values were obtained:
[1] = small molecules captured by biotinylated probe aFSTL3 – biochemical, small-molecule microarray, fluorescence 635/667, stem cell growth factor project, primary screen (AID 1064); details: higher = more signal;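 note: measures binding of the biotinylated anti-FSTL3 antibody to printed compounds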
[2] = binders from COS7 lysate, DM2A8 probe, primary screen, torsin A project, cell lysate, small-molecule microarray, fluorescence 635/667 (AID 1065); details: higher = more signal, COS7 lysate expressing mutant human TOR1A
[3] = small molecules captured by biotinylated probe aFGF2 – biochemical, small-molecule microarray, fluorescence 635/667, stem cell growth factor project, primary screen (AID 1067); details: higher = more signal;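 note: measures binding of biotinylated aFGF2 protein to printed compounds on slides; z-score merges feature fluorescence and signal-to-noise across triplicate slides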
[4] = small molecules captured by biotinylated probe aFGF10 – biochemical, small-molecule microarray, fluorescence 635/667, stem cell growth factor project, primary screen (AID 1071); details: higher = more signal;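 note: score merges 667 nm spot intensity and signal to noise from triplicate slides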
[5] = target: Neurogenic locus notch homolog protein 2 (Homo sapiens) (UniProt Q04721); assay: small molecules binding Notch2 protein – biochemical, small-molecule microarray, 635 nm fluorescence, stem cell growth factors, primary screen (AID 1073); details: higher = more signal
[6] = target: Pro-neuregulin-1, membrane-bound isoform (Homo sapiens) (UniProt Q02297); assay: small molecules binding neuregulin-1 protein – biochemical, small-molecule microarray, fluorescence 635/667, psychiatric disease protein project, primary screen (AID 1075); details: NRG1 binding, 635 nm fluorescence, higher = more signal;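 note: score combines 667 nm spot fluorescence with signal to noise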
[7] = system: Neuregulin-1 EGF-like domain; assay: small molecules binding NRG1 EGF domain – biochemical, small-molecule microarray, 635 nm fluorescence, primary screen (AID 1081); details: higher = more signal;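 note: binding of the protein to compounds printed on small-molecule microarray slides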
[8] = FRG1 expression reporter modulators in myotubes – cell-based, C2C12 myotubes, firefly/Renilla luciferase, luminescence, FRG1 inhibition for FSHD, primary screen (AID 1084); details: FRG1 promoter luciferase, higher = more signal, called active from +8 up or from −8 down
[9] = small molecules captured by biotinylated probe aFST – biochemical, small-molecule microarray, fluorescence 635/667, stem cell growth factor project, primary screen (AID 1086); details: higher = more signal;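 note: score merges 667 nm fluorescence with signal-to-noise of each printed compound spot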
[10] = binders of probe aHhip on microarray, primary screen, stem cell growth factor project, biochemical, small-molecule microarray, fluorescence 635/667 (AID 1087); details: higher = more signal;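 note: score merges spot fluorescence at 667nm with spot signal to noise ratio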
[11] = system: PRMT1 (protein arginine N-methyltransferase 1); assay: small molecules binding arginine methyltransferase PRMT1 – biochemical, small-molecule microarray, 635 nm fluorescence, primary screen (AID 1088); details: higher = more signal;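 note: binding of Prmt1 protein to compounds spotted on small-molecule microarray slides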
[12] = growth effects on S. cerevisiae YJM789 – YJM789 clinical isolate, OD600, 24 h, basal, primary screen (AID 1089); details: higher = more signal, called active from +8 up or from −8 down;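 note: growth of clinical yeast isolate S. cerevisiae YJM 789 seeded 1000 cells per well; test concentration not given here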
[13] = S. pombe growth modifiers, basal conditions – strain 972, OD600, 24 h, no modulator, primary screen (AID 1090);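 note: basal condition with compound alone and no growth modifier present; test concentration not given here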; details: S. pombe 972 growth, higher = more signal, called active from +8 up or from −8 down
[14] = budding yeast growth modifiers under rapamycin – strain BY4716, OD600, 96 h, primary screen (AID 1091); note: test concentration not given here; details: S. cerevisiae BY4716 + rapamycin, higher = more signal, called active from +8 up or from −8 down
[15] = target: Torsin-1A-interacting protein 2 (Homo sapiens) (UniProt Q8NFQ8); assay: small molecules binding lysate-expressed LULL1 – cell lysate, human LULL1 lysate, 635/667 nm fluorescence, primary screen (AID 1092); details: small-molecule microarray, hLULL1 lysate binding, 635 nm fluorescence; higher = more signal;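 note: probe is lysate of COS7 cells overexpressing human LULL1; score merges per-feature 667 nm fluorescence with signal-to-noise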
[16] = optical density change of DRC41 E. coli – strain DRC41, OD650, 24 h, E. coli filamentation project, primary screen (AID 1093);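 note: MC1000 strain lacking acrAB efflux and sulA so SOS filamentation is blocked; test concentration not given here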; details: E. coli DRC41 growth, higher = more signal, called active from +8 up or from −8 down
[17] = probe aLefty2 binding to arrayed compounds – biochemical, biotinylated probe, 635/667 nm fluorescence, primary screen (AID 1094); details: small-molecule microarray, higher = more signal;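 note: score merges spot fluorescence near 667 nm with spot signal-to-noise ratio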
[18] = system: Noggin (protein binding on small-molecule microarray); assay: small molecules binding Noggin protein – biochemical, 635/667 nm fluorescence, primary screen (AID 1095); details: 635 nm fluorescence, higher = more signal;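 note: score merges 667 nm feature fluorescence with signal to noise over triplicate slides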
[19] = target: Neurogenic locus notch homolog protein 3 (Homo sapiens) (UniProt Q9UM47); assay: small molecules binding NOTCH3 protein – biochemical, 635/667 nm fluorescence, primary screen (AID 1096); details: small-molecule microarray, 635 nm fluorescence, higher = more signal
[20] = probe aEGFR binding to arrayed compounds – biochemical, biotinylated probe, 635/667 nm fluorescence, primary screen (AID 1097); details: small-molecule microarray, higher = more signal;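 note: probe is a biotinylated anti-EGFR antibody binding compounds printed on slides; score combines fluorescence near 667 nm and signal to noise of each spot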

Sequence of Pro-neuregulin-1, membrane-bound isoform (Homo sapiens) (Q02297 whole entry, looked up, the tested form may be a part, canonical isoform): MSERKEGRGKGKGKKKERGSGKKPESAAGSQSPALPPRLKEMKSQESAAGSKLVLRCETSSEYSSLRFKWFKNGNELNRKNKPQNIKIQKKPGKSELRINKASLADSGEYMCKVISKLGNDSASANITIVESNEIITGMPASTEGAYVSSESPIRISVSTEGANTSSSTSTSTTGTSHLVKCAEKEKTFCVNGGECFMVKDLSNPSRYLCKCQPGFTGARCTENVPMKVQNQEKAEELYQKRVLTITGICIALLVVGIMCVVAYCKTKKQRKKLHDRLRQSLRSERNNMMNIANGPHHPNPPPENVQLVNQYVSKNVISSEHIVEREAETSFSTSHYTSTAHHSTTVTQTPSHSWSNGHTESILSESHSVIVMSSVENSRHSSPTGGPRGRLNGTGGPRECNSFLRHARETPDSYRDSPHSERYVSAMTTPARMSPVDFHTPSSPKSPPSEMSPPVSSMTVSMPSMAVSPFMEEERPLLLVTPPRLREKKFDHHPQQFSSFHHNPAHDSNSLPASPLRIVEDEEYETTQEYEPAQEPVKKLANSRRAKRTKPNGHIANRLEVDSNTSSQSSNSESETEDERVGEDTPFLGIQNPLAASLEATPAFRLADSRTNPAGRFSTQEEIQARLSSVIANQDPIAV
Sequence of Torsin-1A-interacting protein 2 (Homo sapiens) (Q8NFQ8 whole entry, looked up): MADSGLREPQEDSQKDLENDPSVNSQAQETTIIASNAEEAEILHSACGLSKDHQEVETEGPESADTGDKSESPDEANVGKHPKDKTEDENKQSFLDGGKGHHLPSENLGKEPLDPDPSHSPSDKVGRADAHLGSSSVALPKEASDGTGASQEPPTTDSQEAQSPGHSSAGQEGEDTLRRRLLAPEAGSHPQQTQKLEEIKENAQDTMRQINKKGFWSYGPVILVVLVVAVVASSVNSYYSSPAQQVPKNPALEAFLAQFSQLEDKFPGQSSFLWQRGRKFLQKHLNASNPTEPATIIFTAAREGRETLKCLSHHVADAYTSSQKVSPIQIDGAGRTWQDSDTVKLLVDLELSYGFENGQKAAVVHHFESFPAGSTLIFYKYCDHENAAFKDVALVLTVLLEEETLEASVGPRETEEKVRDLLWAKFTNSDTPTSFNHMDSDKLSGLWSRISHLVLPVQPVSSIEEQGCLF
Sequence of Neurogenic locus notch homolog protein 2 (Homo sapiens) (Q04721 whole entry, looked up, canonical isoform): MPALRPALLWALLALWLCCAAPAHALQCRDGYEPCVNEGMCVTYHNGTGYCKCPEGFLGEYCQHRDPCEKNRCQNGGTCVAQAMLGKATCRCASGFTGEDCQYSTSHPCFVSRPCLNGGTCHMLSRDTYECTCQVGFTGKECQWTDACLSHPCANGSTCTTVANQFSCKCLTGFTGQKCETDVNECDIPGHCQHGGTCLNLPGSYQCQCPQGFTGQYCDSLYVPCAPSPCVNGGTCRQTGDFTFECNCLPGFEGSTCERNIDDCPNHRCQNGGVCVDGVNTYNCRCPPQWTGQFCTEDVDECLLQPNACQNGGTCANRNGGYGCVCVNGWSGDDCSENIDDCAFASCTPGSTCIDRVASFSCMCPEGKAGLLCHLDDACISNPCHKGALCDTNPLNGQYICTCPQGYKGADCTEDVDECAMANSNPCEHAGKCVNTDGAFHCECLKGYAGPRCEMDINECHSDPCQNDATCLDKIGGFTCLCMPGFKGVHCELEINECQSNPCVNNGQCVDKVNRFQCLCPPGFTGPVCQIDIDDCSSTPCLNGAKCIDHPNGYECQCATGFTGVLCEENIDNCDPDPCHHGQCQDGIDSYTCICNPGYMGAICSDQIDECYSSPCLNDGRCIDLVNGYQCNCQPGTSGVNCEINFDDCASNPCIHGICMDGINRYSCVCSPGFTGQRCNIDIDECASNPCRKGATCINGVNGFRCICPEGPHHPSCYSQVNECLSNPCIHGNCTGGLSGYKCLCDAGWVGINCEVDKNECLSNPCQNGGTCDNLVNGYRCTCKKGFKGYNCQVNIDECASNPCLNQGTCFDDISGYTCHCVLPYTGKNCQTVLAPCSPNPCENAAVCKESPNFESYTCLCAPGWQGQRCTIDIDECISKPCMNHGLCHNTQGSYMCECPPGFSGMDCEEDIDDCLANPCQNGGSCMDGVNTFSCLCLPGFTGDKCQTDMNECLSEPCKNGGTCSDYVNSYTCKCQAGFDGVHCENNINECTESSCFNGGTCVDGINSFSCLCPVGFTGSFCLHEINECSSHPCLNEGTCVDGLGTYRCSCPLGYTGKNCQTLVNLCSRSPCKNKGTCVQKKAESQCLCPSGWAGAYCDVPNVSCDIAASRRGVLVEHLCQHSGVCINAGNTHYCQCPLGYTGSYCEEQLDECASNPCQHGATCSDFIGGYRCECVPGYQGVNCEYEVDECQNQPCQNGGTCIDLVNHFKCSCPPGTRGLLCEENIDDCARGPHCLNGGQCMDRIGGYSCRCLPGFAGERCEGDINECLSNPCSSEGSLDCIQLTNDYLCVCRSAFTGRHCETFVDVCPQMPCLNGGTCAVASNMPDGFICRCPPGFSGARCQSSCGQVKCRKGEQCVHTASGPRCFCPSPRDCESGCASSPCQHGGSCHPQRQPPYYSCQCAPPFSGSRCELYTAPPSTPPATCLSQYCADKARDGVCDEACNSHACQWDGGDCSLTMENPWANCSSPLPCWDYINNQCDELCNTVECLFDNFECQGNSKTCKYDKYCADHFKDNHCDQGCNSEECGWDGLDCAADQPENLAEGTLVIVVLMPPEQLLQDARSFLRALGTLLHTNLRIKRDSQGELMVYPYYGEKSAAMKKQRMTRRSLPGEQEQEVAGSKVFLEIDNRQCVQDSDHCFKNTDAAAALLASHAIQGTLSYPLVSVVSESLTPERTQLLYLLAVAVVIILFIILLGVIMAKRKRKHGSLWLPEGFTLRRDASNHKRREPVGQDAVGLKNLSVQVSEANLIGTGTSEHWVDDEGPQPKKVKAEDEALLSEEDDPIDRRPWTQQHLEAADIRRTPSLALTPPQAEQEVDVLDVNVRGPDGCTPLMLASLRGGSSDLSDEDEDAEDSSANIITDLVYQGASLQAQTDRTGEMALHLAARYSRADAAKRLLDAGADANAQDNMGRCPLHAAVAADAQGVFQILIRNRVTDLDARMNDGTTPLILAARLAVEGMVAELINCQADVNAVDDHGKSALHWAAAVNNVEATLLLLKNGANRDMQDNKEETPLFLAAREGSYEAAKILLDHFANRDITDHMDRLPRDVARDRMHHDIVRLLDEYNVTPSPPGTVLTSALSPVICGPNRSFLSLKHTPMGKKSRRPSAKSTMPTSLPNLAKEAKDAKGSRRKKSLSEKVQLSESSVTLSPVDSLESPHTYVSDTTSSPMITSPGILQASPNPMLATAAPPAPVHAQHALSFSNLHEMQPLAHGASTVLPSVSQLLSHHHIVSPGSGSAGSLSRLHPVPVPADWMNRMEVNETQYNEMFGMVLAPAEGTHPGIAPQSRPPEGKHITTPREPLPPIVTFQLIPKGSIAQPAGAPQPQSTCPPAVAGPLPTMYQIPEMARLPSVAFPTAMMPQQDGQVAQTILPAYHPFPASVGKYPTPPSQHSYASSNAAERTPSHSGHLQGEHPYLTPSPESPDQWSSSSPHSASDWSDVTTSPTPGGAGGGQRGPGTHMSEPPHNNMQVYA

Row | Compound | composite z-score [1] | composite z-score [2] | composite z-score [3] | composite z-score [4] | composite z-score [5] | composite z-score [6] | composite z-score [7] | z-score [8] | composite z-score [9] | composite z-score [10] | composite z-score [11] | z-score [12] | z-score [13] | z-score [14] | composite z-score [15] | z-score [16] | composite z-score [17] | composite z-score [18] | composite z-score [19] | composite z-score [20]
1 | CCCCC(=C=CC[C@@H](O)c1ccccc1OCCO)CCO | -0.347 | 0.163 | -0.0367 | 0.352 | -0.333 | 0.991 | 0.479 | 0.0128 (inactive) | 0.0797 | -0.236 | -0.144 | 0.598 (inactive) | -0.424 (inactive) | -0.374 (inactive) | 1.06 | 0.205 (inactive) | -0.192 | 0.201 | -0.0525 | -0.199
2 | C=CCC(OC(C)=O)[C@@H]1[C@@H](N(Cc2ccc(-c3cccc(C(F)(F)F)c3)o2)C(=O)c2ccc(-c3ccccc3)cc2)c2cc(OCCCO)ccc2N1C(=O)c1ccc(-c2ccccc2)cc1 (stereo not given in full) | 0.0961 | -0.233 | -0.0242 | 0.232 | 0.242 | 0.0249 | -0.825 | -0.245 (inactive) | 0.13 | -0.0994 | -0.432 | 0.308 (inactive) | -0.0943 (inactive) | 0.8 (inactive) | 1.03 | -0.801 (inactive) | 0.0869 | -0.29 | -0.147 | -0.15
3 | C=CC[C@]12N=C(c3ccc(OCCCO)cc3)O[C@H]1c1ccccc1N(Cc1ccccc1)C2=O | 1.67 | 0.473 | -0.0316 | -0.138 | 0.877 | 0.138 | 0.774 | -2.33 (inactive) | 0.625 | 0.0176 | 1.46 | -0.523 (inactive) | -0.371 (inactive) | 1.89 (inactive) | 1.04 | 0.508 (inactive) | 0.331 | 0.313 | 0.483 | -0.0692
4 | [N-]=[N+]=NCc1ccccc1C[C@]1(C(=O)NCC(O)CO)N=C(c2ccc(OCCCO)cc2)O[C@H]1c1ccccc1 (stereo not given in full) | 0.881 | 0.34 | -0.0039 | -0.48 | -0.316 | 0.958 | 0.849 | -0.938 (inactive) | 0.506 | 0.158 | -0.434 | -0.0234 (inactive) | 0.559 (inactive) | -1.04 (inactive) | 2.62 | 0.478 (inactive) | 0.38 | -0.918 | -1.29 | -0.0758
5 | C=CCOC(=O)[C@H]1[C@@H]2C(=O)O[C@@H](c3ccccc3)[C@@H](c3ccccc3)N2[C@@H](c2ccc(OCCOC(=O)[C@H]3C[C@H]4C(=O)N5CCC[C@H]5C(=O)N4[C@H]3c3ccc(O)cc3)cc2)[C@]12C(=O)Nc1ccccc12 | -0.168 | 0.847 | 0.0069 | 0.516 | 1.47 | 1.33 | 1.4 | 1.31 (inactive) | 0.0557 | 0.0881 | 1.54 | 1.31 (inactive) | 0.998 (inactive) | 3.27 (inactive) | 3.03 | -0.92 (inactive) | 0.0292 | 0.744 | 0.938 | 0.127
6 | COc1cc(CO)cc(I)c1O[C@H]1C=C(C(=O)NCCO)C[C@@H](N(CCN2CCOCC2)C(=O)C2CCOC2)[C@@H]1O (stereo not given in full) | -0.458 | 0.158 | -0.12 | 0.501 | -0.0056 | -0.0813 | -0.479 | -1.22 (inactive) | 0.0409 | 1.25 | 0.815 | -0.263 (inactive) | -0.62 (inactive) | -0.679 (inactive) | -0.367 | 2.36 (inactive) | -0.0636 | 0.407 | 0.51 | -0.099
7 | CCOC(=O)[C@H]1C/C=C/C[C@H](C(=O)OCC)C(=O)O[C@H]2[C@@H](OC)O[C@H](CO)[C@@H](OC(=O)Nc3ccc(C#N)cc3)[C@@H]2OC1=O | 0.0283 | -0.317 | -0.0414 | 0.287 | -0.194 | 1.39 | 1.02 | -0.1 (inactive) | 0.143 | -0.119 | 0.595 | -1.87 (inactive) | -1.11 (inactive) | 32.1 (active) | 2.36 | 1.92 (inactive) | -0.162 | 0.0435 | 0.466 | -0.382
8 | COc1ccc(C(=O)Nc2ccc(CN3C(=O)[C@@]4(O[C@@H](CC(=O)N5CCC[C@H]5CO)[C@H]([Si](C)(C)c5ccc(OC)cc5)[C@H]4C)c4ccccc43)cc2)cc1 | -0.172 | 0.195 | -0.0202 | 0.577 | 1.47 | 1.3 | 1.16 | -4.05 (inactive) | 0.543 | 0.176 | 1.55 | -0.466 (inactive) | -0.838 (inactive) | -0.436 (inactive) | 2.07 | 0.632 (inactive) | -0.0134 | 1.05 | 1.09 | 0.131
9 | CCN(CC)c1ccc(N2CC=CC34O[C@@H]5/C=C\CCCOC(=O)C5[C@H]3C(=O)N(CCO)[C@@H]4C2=O)cc1 (stereo not given in full) | 0.244 | -0.542 | -0.0785 | -0.715 | -1.24 | 1.84 | 0.632 | 0.599 (inactive) | -0.584 | -0.0061 | 0.0226 | 0.0765 (inactive) | -1.11 (inactive) | 0.0541 (inactive) | 1.3 | 0.557 (inactive) | -0.253 | -0.715 | -0.162 | -0.286
10 | O=C1O[C@H](c2ccccc2)[C@H](c2ccccc2)N2[C@H]1[C@@H](C(=O)NC[C@H](O)c1ccccc1)[C@]1(C(=O)Nc3ccccc31)[C@H]2c1ccc(OCCO)cc1 | 0.0809 | 0.267 | -0.039 | 0.345 | 0.404 | 1.05 | 1.21 | 1.8 (inactive) | 0.368 | 0.0551 | 1.58 | 2.12 (inactive) | 1.93 (inactive) | 5.07 (inactive) | 2.39 | -0.965 (inactive) | -0.147 | 0.234 | 0.797 | -0.0244
